According to PubChem BioAssay (NCI):
Values joined by “and” are separate entries in the source; they are usually repeats but may differ in a detail not shown here. Equal values may be shown once. This is part of a sample that, as a whole, favours compounds with a hit. Of some 83,000 tested, about 20% had one in any assay.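 Activity criterion: percent growth below 10, measured after cells in 96-well plates were exposed to a single compound concentration for 48 hours.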 A number with no mark means an inactive call. Active and inactive are the calls of the source.

How the values were obtained:
Assay in all cases: NCI-60 one-dose screen, 48 h (100 = growth as untreated, 0 = no growth, -100 = all killed)
Conditions in all cases: 10 µM unless noted
SK-MEL-2 melanoma = system: SK-MEL-2 melanoma
EKVX NSCLC = system: EKVX NSCLC
SN12C renal = system: SN12C renal
UO-31 renal = system: UO-31 renal
TK-10 renal = system: TK-10 renal
ACHN renal = system: ACHN renal
CAKI-1 renal = system: CAKI-1 renal
A498 renal = system: A498 renal
CCRF-CEM leukemia = system: CCRF-CEM leukemia
MOLT-4 leukemia = system: MOLT-4 leukemia

SMILES	growth (SK-MEL-2 melanoma)	growth (EKVX NSCLC)	growth (SN12C renal)	growth (UO-31 renal)	growth (TK-10 renal)	growth (ACHN renal)	growth (CAKI-1 renal)	growth (A498 renal)	growth (CCRF-CEM leukemia)	growth (MOLT-4 leukemia)
O=C(Nc1nc2ccccc2s1)Nc1ccccc1Cl	99.9%	64.5%	83.9%	66.8%	84.7%	49.3%	45.2%	162%	97.5%	107%
CCOC(=O)/C(F)=C/C1CC1C1CCN(C(=O)OC(C)(C)C)CC1 (stereo not given)	110%	74.4%	62.6%	81.6%	104%	97.4%	93.7%	127%	104%	106%
Cc1nn(-c2ccccc2)c2nc(C)n(CC(=O)N/N=C/c3cccc([N+](=O)[O-])c3)c(=O)c12	101%	76.8%	89.1%	69.7%	103%	104%	88%	95.8%	85.1%	88%
O=C(CSc1nc2ccccc2c(=O)[nH]1)Nc1ccccc1C(=O)O	116%	92.3%	98.9%	71.8%	116%	89.3%	89.9%	216%	90.5%	97%
Nc1nn2c(-c3cc4ccccc4oc3=O)ccnc2c1N=Nc1ccccc1	97.4%	66.9%	48.6%	63.2%	103%	54.9%	81.8%	111%	101%	113%
COc1ccc2c(c1)N=c1c-2cc2c(O)[nH]c(=S)n2c1=O	41.9%	48.7%	35.6%	47.8%	73.5%	44.9%	29.7%	105%	11.1%	35.1%
C[C@@H]1CN(c2ccc3ncc(C#Cc4cncc(C(=O)Nc5ccc(CN6CCN(C)CC6)c(C(F)(F)F)c5)c4)n3n2)C[C@@H](C)O1	-88.4% (active)	-96% (active)	-66.5% (active)	-99.3% (active)	-98% (active)	-95.3% (active)	-95.3% (active)	-99% (active)	-36% (active)	4.86% (active)
COC(=O)c1cc(C(=O)C(F)(F)F)n2c3ccccc3c3ccccc3c12	97.6%	78.3%	53.1%	39%	73.7%	18.2%	43.1%	120%	97.6%	97.4%
CS(=O)(=O)Nc1cccc(-n2c(COc3ccc(OC(F)(F)F)cc3)nc3ccccc32)c1	86% and 110%	86.4% and 98%	113% and 115%	51.1% and 87.7%	105% and 111%	81% and 109%	61.4% and 99.4%	98.2% and 127%	93.3% and 99.8%	80.3% and 97%
COc1ccc(Nc2ncnc3sc4c(c23)CCN(Cc2ccccc2)C4)cc1	87.4%	75.8%	85.4%	49%	109%	77%	52%	91.9%	73.5%	62.4%
CC(Nc1ncnc2ccc(-c3ccc4oc(N)nc4c3)cc12)c1ccccc1 (stereo not given)	34.6%	5.01% (active)	-17.7% (active)	-76.4% (active)	-41.4% (active)	-64.2% (active)	-40.6% (active)	49.8%	2.38% (active)	-39.9% (active)
CC(=O)c1ccc2c(N)c(C(=O)Nc3ccc(C(F)(F)F)cc3)sc2n1	67.7%	40.7%	73%	73.8%	67%	66.2%	56.9%	126%	60.9%	32.7%
COc1cc(CNC(=O)C[C@H](C)CCC=C(C)C)ccc1OCc1cn(-c2ccc(Br)cc2)nn1	78%	79%	71.6%	62.9%	109%	56.4%	28.8%	105%	61.1%	70%
CN1C(=O)/C(=C\C(=O)c2cc3ccccc3oc2=O)c2ccccc21	65.1%	63.6%	66.3%	53.6%	98%	25.3%	65.2%	160%	43.4%	50.4%
COc1ccc(-c2cc(C(=O)Oc3ccc(C=O)cc3OC)nn2-c2ccc(S(C)(=O)=O)cc2)cc1	110%	98%	90.7%	78.2%	147%	106%	98.3%	126%	83.6%	86.6%
Cc1ccc(C2CC(c3ccc(NC(=O)Nc4ccccc4)cc3)=NN2c2ccc(S(C)(=O)=O)cc2)cc1 (stereo not given)	-13.7% (active)	-2.75% (active)	-94% (active)	3.37% (active)	21.7%	-44.4% (active)	5.74% (active)	-16.3% (active)	9.5% (active)	20.3%
C=CCn1c(O)c(N=Nc2nc(-c3cc4ccccc4oc3=O)cs2)c2ccccc21	64.4%	55.7%	90.7%	101%	90.9%	78.4%	94.3%	137%	35.8%	98.3%
CCCCC[C@@H]1C/C=C(\C)[C@@H](O)C(C)(C)C(=O)[C@@H](C)/C=C(\C)[C@@H]2C[C@H](O)C[C@](O)(CC(=O)O1)O2	9.84% (active)	21.4%	76.8%	20.4%	55.1%	19.7%	47.1%	30%	28.9%	18.2%
CCC(=O)c1c2c(c3ccc4c5ccccc5ccc4n13)C(=O)c1ccccc1C2=O	89.2%	71.2%	85.6%	59.8%	122%	83.3%	84%	215%	100%	89.6%
O=C(c1ccc(O)cc1)C1[C@H](c2ccc(Cl)cc2)[C@@H](c2ccccc2)NC12C(=O)Nc1ccccc12 (stereo not given in full)	-72.3% (active)	8.32% (active)	-83.8% (active)	3.54% (active)	11.8%	3.11% (active)	3.82% (active)	-2.62% (active)	-7.04% (active)	-34.3% (active)
Fc1ccc(N2CC(Cn3c(C(F)(F)F)cc4c(Cl)ncnc43)C2)c(F)c1	-78.1% (active)	72.4%	-29.1% (active)	-92% (active)	104%	41.8%	71.7%	130%	-38.5% (active)	-61.3% (active)
O=c1c(-c2nc(-c3ccccc3)c(-c3ccccc3)[nH]2)coc2ccc(F)cc12	62.9%	25.7%	68.9%	40.4%	94.3%	51%	64.9%	109%	49%	23.6%
Nc1cc(-c2c[nH]c3ccc(Cl)cc23)nc2cc(-c3c[nH]c4ccccc34)nn12	-45.8% (active)	-23.7% (active)	6.54% (active)	-4.79% (active)	-7.78% (active)	0.126% (active)	-19.1% (active)	-14% (active)	-16.6% (active)	-27.4% (active)
Cc1nc2sccn2c1-c1nnc(SCc2ccccc2)o1	87%	87.5%	86.6%	74.2%	110%	92.6%	85.2%	87.8%	91.3%	88.1%
COc1ccc(NC(=O)Nc2nc3ccc([N+](=O)[O-])cc3s2)cc1	33.4%	9.23% (active)	9.66% (active)	-5.06% (active)	29.7%	10.8%	13.9%	21.8%	11.2%	8.05% (active)
